Compound activity deposited in PubChem BioAssay by National Center for Advancing Translational Sciences (NCATS).
The list is not random: actives were taken first. Their share in the collection is about 21%.
Pf growth 96h – inhibits malaria parasite growth, 96 h; actives 6.9% (n = 320,000); Potency, µM (titrated, usually from 28.7 µM), inactives show at the top dose activity change, negative = inhibition, actives largely listed as inhibitors; P. falciparum luciferase reporter growth, 96 h; note: potency is the fitted concentration of half-maximal effect; % is set by controls: 0 for no effect and ±100 for the full control effect
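P. falciparum expressing integrated firefly luciferase grown in erythrocytes (2% hematocrit, 0.05% parasitemia final) with compounds for 96 hours at 37 C, 5% CO2. Growth inhibition read as loss of luminescence after adding luciferase detection reagent.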
NS1 function inh – inhibitors of influenza NS1 protein function. Potency, µM (top dose mostly 46.1 µM), without a hit: at the highest dose activity, positive = more growth. actives 0.4% (n = 270,000). AID 2326; calls by dose curve; note: potency is the fitted concentration of half-maximal effect; actives are rising curves; nearly all actives have a fitted effect of over 50% in size
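A cell-based growth assay was used: compounds that relieve NS1-induced slow growth of budding yeast raise OD600. Assay medium was yeast nitrogen base with ammonium sulphate and -URA supplement, pH 6.0, with 2% galactose.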
CHX counter – counter-screen hit for Shiga toxin inhibitors, cycloheximide | cell reporter, cycloheximide protein synthesis inhibition counterscreen | max response, % | actives 12% (n = 300,000) | AID 2314; in the data active = max response mostly above about 13%, no sharp cut-off; inactive = mostly below about 14%; note: read at 38.3 µM for the half of the compounds with a filed dose; 0% is about no effect
Shiga toxin inh – Shiga toxin inhibition; Vero cells, Shiga toxin protein synthesis inhibition reporter; inhibition, % at 38.7 µM; actives 9.2% (n = 290,000); in the data active = inhibition mostly above about 28%, no sharp cut-off; inactive = mostly below about 43%; note: 0% is about no effect
Pf growth 48h – P. falciparum growth inhibition at 48 hours (one generation). P. falciparum luciferase growth in erythrocytes, 48 h. Potency, µM (series often up to 28.7 µM), without a hit: at the highest dose activity change, negative = inhibition, actives largely listed as inhibitors. actives 5.9% (n = 310,000); note: potency is the fitted concentration of half-maximal effect; % is set by controls: 0 for no effect and ±100 for the full control effect
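In quantitative HTS format, infected erythrocytes bearing luciferase-reporter parasites were treated for a single generation at 37 C. Luminescence after adding detection reagent served as the growth measure.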
The depositor's hits bear a star; ! = a repeat was not active; [ ] = another dose, or the depositor's remark. Unless noted, calls come from the whole dose curve; as a rule, active = well fitted inhibition curve with a large enough effect; inconclusive = small, poorly fitted or top-dose-only effect, or another doubt; inactive = no such curve, though single readings can be large or run the other way.

For C[C@H](CCC(=O)O)[C@H]1CC[C@H]2[C@@H]3[C@H](O)C[C@@H]4C[C@H](O)CC[C@]4(C)[C@H]3C[C@H](O)[C@]12C the results were Pf growth 96h 12µM*!, NS1 function inh 7%, CHX counter -3, Shiga toxin inh -8 and Pf growth 48h 9.3µM*!.
`CSc1ccc(NC(=O)NCCN2CCc3ccccc3C2)cc1` gave Pf growth 96h 31%, NS1 function inh 8%, CHX counter 16*, Shiga toxin inh 12 and Pf growth 48h 7%.
For COc1cc(/C=N\Nc2nc3ccccc3o2)cc(OC)c1OC the results were Pf growth 96h 19%, NS1 function inh 3%, CHX counter 40*, Shiga toxin inh 110* and Pf growth 48h 42%.
COc1ccc(S(=O)(=O)N2CCCCC2)cc1NC(=O)CSc1ncnc2ccccc12 was read as Pf growth 96h 2.3µM*, NS1 function inh 19%, CHX counter -3, Shiga toxin inh -9 and Pf growth 48h 12µM*.
CCC(=O)N1CCc2cc(Br)cc(S(=O)(=O)NCCN3CCCCC3CC)c21 (configuration not stated) was read as Pf growth 96h inconclusive, NS1 function inh 4%, CHX counter 1, Shiga toxin inh -7 and Pf growth 48h inconclusive.
For COc1cc(/C=C2\CC/C(=C\c3cc(OC)c(O)c(OC)c3)C2=O)cc(OC)c1O the results were Pf growth 96h 6.6µM*, NS1 function inh 14%, CHX counter 1, Shiga toxin inh -11 and Pf growth 48h inconclusive.
`O=C(Nc1cccc(S(=O)(=O)N2CCOCC2)c1)c1ccc2ccccc2n1` gave Pf growth 96h -25%, NS1 function inh 4%, CHX counter 30*, Shiga toxin inh 34 and Pf growth 48h inconclusive.
COc1cc2c(cc1OC)CN(C(C)C(=O)Nc1ccc(NC(C)=O)cc1)CC2 (configuration not stated) was read as Pf growth 96h inconclusive, NS1 function inh 18%, CHX counter -2 and Shiga toxin inh -6.
For O=C(Nc1ccn(-c2ccccc2)n1)c1ccc(Cl)cc1 the results were Pf growth 96h inconclusive, NS1 function inh -9%, CHX counter 45*, Shiga toxin inh 106* and Pf growth 48h 40%.
`COc1ccc(C(=O)N2CCC(C(=O)Nc3ccc4c(c3)OCCO4)CC2)cc1` gave Pf growth 96h 35%, NS1 function inh -6%, CHX counter 48* and Shiga toxin inh 43.
Screening O=C(CCC1CCCC1)Nc1nnc(-c2ccc3c(c2)OCO3)s1 returned Pf growth 96h 0%, NS1 function inh 7%, CHX counter 1, Shiga toxin inh -14 and Pf growth 48h 14%.
`O=C(O)c1ccc2ncsc2c1` gave Pf growth 96h inconclusive, NS1 function inh 6%, CHX counter 27*, Shiga toxin inh 68* and Pf growth 48h inconclusive.
Screening Cc1cc(OCC(=O)Nc2ccc(N3CCN(C(=O)c4ccco4)CC3)cc2)cc(C)c1Cl returned Pf growth 96h inconclusive, NS1 function inh -3%, CHX counter -2, Shiga toxin inh -11 and Pf growth 48h 9.3µM*.
S=C(Nc1ccc(Cl)cc1Cl)NC1CCCCC1 was read as Pf growth 96h -29%, NS1 function inh 3%, CHX counter -1, Shiga toxin inh -2 and Pf growth 48h 34%.
Cc1ccc(C2(c3noc(CN4CCOCC4)n3)CCCC2)cc1 was read as Pf growth 96h inconclusive, NS1 function inh -5%, CHX counter -2, Shiga toxin inh 6 and Pf growth 48h 9%.
For Cn1nc(C(F)(F)F)c(-c2cccc(C(F)(F)F)c2)c1NC(=O)Nc1ccc(F)cc1 the results were Pf growth 96h 1.3µM*, NS1 function inh 0%, CHX counter 2, Shiga toxin inh -2 and Pf growth 48h 0.93µM*.
For Cc1ccc(NC(=O)COc2ccccc2C#N)cc1S(=O)(=O)N1CCCCCC1 the results were Pf growth 96h 8.3µM* and Pf growth 48h inconclusive.
O=C(COC(=O)/C=C/c1ccccc1Cl)NC(=O)NC1CCCC1 was read as Pf growth 96h 1% and Pf growth 48h -13%.
Screening COc1ccc(NC(=O)N2CCCC2C(=O)NCc2ccc(C)cc2)cc1 (configuration not stated) returned Pf growth 96h -11%, NS1 function inh -10%, CHX counter 2, Shiga toxin inh 12 and Pf growth 48h 18%.
CC1CN(c2ccc(NC(=S)NNCCC#N)cc2)CC(C)O1 (configuration not stated) was read as Pf growth 96h 12%, NS1 function inh -2%, CHX counter -1, Shiga toxin inh 11 and Pf growth 48h -8%.
Screening CC1=C(C(=O)OCC2CCCO2)C(c2ccc(Cl)cc2)NC(=O)N1 (configuration not stated) returned Pf growth 96h 0%, CHX counter -1, Shiga toxin inh -11 and Pf growth 48h -22%.
`CCCOc1ccccc1NC(=O)/C=C/C(N)=O` gave Pf growth 96h 8%, NS1 function inh -222%, CHX counter 13* and Shiga toxin inh -3.
Cc1ccc(/C=C2/Sc3ccccc3N(CC(=O)NCCCOC(C)C)C2=O)cc1 was read as Pf growth 96h 13%, NS1 function inh -25%, CHX counter -2, Shiga toxin inh -12 and Pf growth 48h -16%.
O=C1c2ccccc2C(=O)N1c1nc(-c2cccs2)cs1 was read as Pf growth 96h 15µM*, NS1 function inh -93%, CHX counter 8, Shiga toxin inh 10 and Pf growth 48h 50%.
Screening Cc1ccc(-c2csc3nc(CSc4nnc(-c5ccc(Cl)cc5)n4C)[nH]c(=O)c23)cc1 returned Pf growth 96h -21%, NS1 function inh 14%, CHX counter 13*, Shiga toxin inh -9 and Pf growth 48h -7%.
Screening O.O.[Mn].[Mn].[Mn].[OH-].[OH-] returned CHX counter -6 and Shiga toxin inh -4.
Screening CC(=O)c1ccc(N=C2C(=O)Nc3ccccc32)cc1 returned Pf growth 96h 0%, NS1 function inh 11%, CHX counter 2, Shiga toxin inh 6 and Pf growth 48h 2%.
`Cc1ccc(CS/C(Nc2ccccc2C)=C(\C#N)C(=O)NCc2ccco2)c(C)c1` gave Pf growth 96h 15%, NS1 function inh 2%, CHX counter 66*, Shiga toxin inh 91* and Pf growth 48h 2.3µM*.
`COC(=O)/C(=N/Nc1ccccc1)N1CCCc2ccccc21` gave Pf growth 96h 10µM*, NS1 function inh -5%, CHX counter 6, Shiga toxin inh -3 and Pf growth 48h -11%.
COC(=O)c1[nH]c2ccc(C)cc2c1NC(=O)CCN1CCN(C2CCCCC2)CC1 was read as NS1 function inh 0%, CHX counter -1, Shiga toxin inh -8 and Pf growth 48h -20%.
Screening Cc1cc(C(=O)CSc2ncccn2)c(C)n1-c1cccc(F)c1 returned Pf growth 96h 254%, NS1 function inh 15%, CHX counter 86*, Shiga toxin inh 100* and Pf growth 48h 76%.
O=C(CNS(=O)(=O)c1cccs1)N1CCc2ccccc2C1 was read as Pf growth 96h 0%, NS1 function inh -5%, CHX counter 48*, Shiga toxin inh 55* and Pf growth 48h 64%.
For CN1CCN(c2nc(-c3cccs3)cc(C(F)(F)F)n2)CC1 the results were Pf growth 96h 21%, NS1 function inh -4%, CHX counter -4, Shiga toxin inh -13 and Pf growth 48h inconclusive.
